Measurements reported in the supplement of paper PMC6763611.

Tested on: Plasmodium falciparum NF54
Assay: growth inhibition relative to untreated control; higher = more inhibition
Settings: 72 h
In short: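 In dark 96-well half-area plates, each well held 100 μL of P. falciparum NF54 ring-stage culture at 1% parasitemia and 1% hematocrit. The cultures received a single test-compound dose of 5 μM or 1 μM and were kept at 37 °C for 72 h, in minimal RPMI either plain or enriched with folate (2.2 μM), pABA (7.3 μM), pHBA (7.3 μM), tyrosine (111 μM), phenylalanine (90 μM) and tryptophan. SYBR Green staining gave growth inhibition, expressed against untreated wells, with uninfected erythrocytes serving as the background.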

[1] = 1 µM, MM + chorismate end-products (CM screening medium)
[2] = 5 µM, MM + chorismate end-products (CM screening medium)

Row | SMILES | growth inhibition [1] [%] | growth inhibition (1 µM, minimal medium (MM)) [%] | growth inhibition [2] [%] | growth inhibition (5 µM, minimal medium (MM)) [%]
1 | Cc1ccc(S(=O)(=O)n2cc(-c3ccnc(N)c3)c3cc(Br)cnc32)cc1 | 95.2 | > 100 | 97.8 | 95.2
2 | COc1ccccc1OCCCCn1c(C2CC2)nc2ccccc21 | 37 | 21.3 | 74.9 | 50.7
3 | Nc1cccnc1Nc1ccc(Cl)cc1 | 32 | < 0 | 47.3 | 19.2
4 | CN1CCN(S(=O)(=O)c2ccc(-c3ccc4c(Nc5ccc6nn[nH]c6c5)ccnc4c3)cc2)CC1 | 89.7 | > 100 | 92.9 | 95.1
5 | Cc1cc(Cl)ccc1NC(=O)CCc1ccc(S(=O)(=O)NCC(C)C)cc1 | 23 | < 0 | 6.82 | < 0
6 | Cc1ccc(NC(=O)CC2COc3ccccc3O2)cc1Cl (stereo not drawn) | 23.4 | 10.6 | < 0 | < 0
7 | CCOc1ccccc1C(=O)Nc1cccc(-c2nc3ncccn3c2C)c1 | 75.8 | 76.7 | 95.8 | 85.4
8 | COC(=O)c1c(NC(=O)c2c(F)c(F)c(F)c(F)c2F)sc2c1CCCCC2 | 26.9 | 25.7 | < 0 | < 0
9 | CC(C)C(C(=O)Nc1ccc(S(=O)(=O)N(C)C)cc1)c1ccc(Cl)cc1 (stereo not drawn) | 96.6 | 94.8 | 98.6 | 90.3
10 | COc1ccc(C(=N)N)cc1-c1cn(-c2ccc(C(=N)N)cc2)nn1 | 65.6 | 53.6 | 47.8 | 39.2
11 | O=C(Nc1ccc2c(c1)B(O)OC2)c1ccccc1C(F)(F)F | 69.1 | 67.8 | 74.6 | 87
12 | N#CCN(CCCCN1CCN(c2ccc(F)cc2)CC1)C(=O)OCc1ccccc1 | 20.2 | 7.66 | 32.3 | 18.1
